Screening data (PubChem)
The list is not random: actives were taken first. Their share in the collection is about 0.9%.
RXFP1 ag: RXFP1 (human) receptor agonism | Q9HBX9 | HEK293T-RXFP1 cAMP TR-FRET, 30 min; response scale: percent of porcine relaxin response, buffer zero | Potency, µM (top dose mostly 57.5 µM), for the others: at the top dose activation, actives largely listed as activators | hit rate 0.3% among 370,000; active means well fitted activation curve with a large enough effect; inconclusive means small, poorly fitted or top-dose-only effect; further: potency means the concentration at half of the fitted maximal effect; on the % scale 0 is the no-effect control and ±100 the full control effect; nearly all actives have a fitted effect of over 60% in size
Target sequence (Q9HBX9 whole entry, looked up): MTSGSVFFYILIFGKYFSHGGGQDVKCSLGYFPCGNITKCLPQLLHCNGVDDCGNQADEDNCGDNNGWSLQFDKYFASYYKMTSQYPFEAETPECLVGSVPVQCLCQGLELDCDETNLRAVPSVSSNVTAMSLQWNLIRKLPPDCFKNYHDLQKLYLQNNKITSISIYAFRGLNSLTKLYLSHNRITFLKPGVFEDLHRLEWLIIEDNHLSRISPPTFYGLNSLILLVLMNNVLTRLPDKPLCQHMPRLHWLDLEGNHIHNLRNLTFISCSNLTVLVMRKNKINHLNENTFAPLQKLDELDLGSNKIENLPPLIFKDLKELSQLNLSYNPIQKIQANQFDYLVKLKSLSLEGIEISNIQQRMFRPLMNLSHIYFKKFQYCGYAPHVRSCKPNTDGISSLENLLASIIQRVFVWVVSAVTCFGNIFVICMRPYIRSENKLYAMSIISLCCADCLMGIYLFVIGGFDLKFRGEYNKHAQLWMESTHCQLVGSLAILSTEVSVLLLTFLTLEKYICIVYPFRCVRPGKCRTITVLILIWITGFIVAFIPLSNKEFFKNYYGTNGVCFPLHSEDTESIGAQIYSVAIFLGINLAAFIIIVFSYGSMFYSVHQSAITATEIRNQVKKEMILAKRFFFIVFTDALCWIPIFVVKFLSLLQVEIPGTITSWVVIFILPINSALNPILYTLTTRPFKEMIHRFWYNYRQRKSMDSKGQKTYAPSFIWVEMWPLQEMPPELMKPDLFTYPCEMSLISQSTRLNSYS
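Agonist response is measured as cAMP accumulation in an RXFP1-transfected HEK293T line under PDE4 inhibition. Values are scaled between buffer-only and 29 nM porcine relaxin, and EC50s come from standard Hill equation fits.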
gsp agonist: gsp mutant agonism | gsp mutant cells, cAMP HTRF, 30 min | Potency, µM (titrated, usually from 76.9 µM), for the others: at the highest dose activation (cAMP increase), usual class: activators | hit rate 0.13% among 340,000 | AID 624287; active means well fitted activation curve with a large enough effect; inconclusive means small, poorly fitted or top-dose-only effect, or another doubt; inactive means no such curve, though single readings can be large or run the other way; cell line not stated here;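 further: phosphodiesterase inhibitor Ro 20-1724 added with compounds to block cAMP breakdown; potency means the concentration at half of the fitted maximal effect; nearly all actives have a fitted effect of over 60% in size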
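Cells stably selected in G418 were plated at 2000/well, grown 16-24 hr, then given compounds in DMSO with the PDE inhibitor […] (300 uM solution added) for 30 min at 37C; cAMP was read by HTRF.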
gsp antag: antagonists of gsp mutant (McCune-Albright syndrome). hit rate 0.4% among 340,000. gsp-mutant cells, cAMP HTRF, 30 min. Potency, µM (highest dose often 76.9 µM), for inactives: at the highest dose activity change, negative = inhibition, most hits filed as inhibitors. AID 624288; calls by dose curve; cell line not stated here;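 further: intracellular cAMP measured with PDE inhibitor Ro 20-1724 present during compound exposure; potency means the concentration at half of the fitted maximal effect; on the % scale 0 is the no-effect control and ±100 the full control effect; nearly all actives have a fitted effect of over 65% in size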
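Cells, 2000/well, grown 16–24 h in DMEM 10% FBS with 0.5 mg/ml G418, then compounds plus […] (300 uM addition stock), 30 min at 37C. cAMP read by HTRF (cAMP-d2 and anti-cAMP antibody-K in lysis buffer) after 30 min RT.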
RXFP1 antag: antagonists of human relaxin receptor RXFP1. Q9HBX9. HEK293-RXFP1, relaxin-stimulated cAMP HTRF, 30 min; active compounds read low. activity change, negative = inhibition, % at 57.5 µM. hit rate 0.59% among 350,000. AID 1259400;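 active means activity change of -60% or lower, but not beyond a set lower limit; inconclusive means change between -60% and -40%, or beyond the set limit; inactive means change above -40%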; further: on the % scale 0 is the no-effect control and ±100 the full control effect
Numbers without * were called inactive; ? = inconclusive; · = no result given; + = active, no number; [ ] = remark or other dose.

SMILES	RXFP1 ag	gsp agonist	gsp antag	RXFP1 antag
O=Nc1c(-c2c(O)[nH]c3cc(Br)ccc23)[nH]c2ccccc12	0%	·	20µM*	·
O=C(NCc1ccccc1Cl)c1ccc2c(c1)N(Cc1ccccc1)CCS2	5%	·	·	0
Fc1ccc(CN2CCc3nc(N4CCN(c5ccccc5F)CC4)ncc3C2)c(F)c1	-4%	·	·	-6
Cc1ccc(C(C)C)c(OCc2ccc(C(=O)N/N=C/c3ccc(C(=O)O)cc3)cc2)c1	0%	9%	-28%	-69*
Cc1cccc(CNC(=O)c2cnc3c(-c4cccc(C)c4)c(C)nn3c2C)c1	-1%	·	·	-26
CCN(CC)S(=O)(=O)c1cccc(N=Nc2c(O)c3ccccc3oc2=O)c1	16µM*	?	3%	-3
Cc1cc(C)cc(N2C(=O)CS(=O)(=O)C23C(=O)N(C)c2ccccc23)c1 (stereo unspecified)	1%	·	·	·
CC1C(=O)Nc2ccc(S(=O)(=O)NCc3ccc(N(C)C)cc3)cc2NC1=O (stereo unspecified)	-4%	·	·	16
CCOC(=O)c1c(/N=C/N(C)C)sc(C)c1C	6%	-26%	5%	-2
CC(=O)N(c1ccccc1C)C1CCCC1	3%	-3%[15.4 µM]	14%	-15
Clc1ccc(-c2noc(CSc3nnc(-c4ccncc4)n3-c3ccccc3)n2)cc1	0%	-35%	32µM*	-11
Fc1cnc(N/N=C/c2ccc(-c3ccc(Br)cc3)o2)nc1N1CCOCC1	5%	19%	4%	-15
CCC(=O)N1CCN(c2nc(CC)nc3sc4c(c23)CCCC4)CC1	4%	25%[15.4 µM]	20µM*	3
O=C(Nc1cc(Cl)ccc1Oc1ccccc1)C1=COCCO1	0%	-21%	-12%	-75*
Clc1ccccc1C(c1ccccc1)(c1ccccc1)n1ccnc1	1%	·	?	-94*
Cc1cccc(-n2nnnc2S(C)(=O)=O)c1	0%	·	·	-84*
O=C(Cc1ccc(S(=O)(=O)N2CCOCC2)s1)Nc1ccc2c(c1)CCC2	2%	-41%	-9%	-12
C=C(CC)C(=O)c1ccc(OCC(=O)O)c(Cl)c1Cl	-3%	·	?	-71*
N#Cc1nc(COc2ccccc2)oc1NCCN1CCOCC1	1%	-6%[15.4 µM]	-7%	-18
CC(C)CCN1CCN(Cc2cccn2-c2cccnc2)CC1CCO (stereo unspecified)	-2%	-21%	2%	1
Cc1cccc(N2C(=O)CCSC23C(=O)N(Cc2ccc(F)cc2)c2ccccc23)c1 (stereo unspecified)	-2%	·	·	-63*
Cc1ccc(CNC(=O)CSc2nc(=O)[nH]c3c2CCCC3)cc1	9%	·	·	3
CC1Cc2cc(/C(O)=C3/C(=O)C(=O)N(CCN4CCOCC4)C3c3cccc(Cl)c3)ccc2O1 (stereo unspecified)	22%	?	-1%	19
O=C1CCSC2(C(=O)N(Cc3ccc(F)cc3)c3ccccc32)N1c1ccccc1 (stereo unspecified)	-2%	·	·	-62*
CC1=NN(c2ccccc2)C(=O)/C1=C\C=C\c1ccccc1	2%	15%[15.4 µM]	-8%	-63*
SMILES	RXFP1 ag	gsp agonist	gsp antag	RXFP1 antag
Cc1cc(S(=O)(=O)N2CCN(c3ccccn3)CC2)ccc1F	0%	?	-11%	-1
CC(=O)c1ccc(N2CCN(C(=O)CCS(=O)(=O)c3ccc4c(c3)oc(=O)n4C)CC2)cc1	4%	·	·	-3
COC(=O)C1=C(C)NC(C)=C(C(=O)OCCc2ccc(N3CCN(C(c4ccccc4)c4ccccc4)CC3)cc2)C1c1cccc([N+](=O)[O-])c1 (stereo unspecified)	·	·	·	8
N#Cc1nc(COc2ccc(-c3ccccc3)cc2)oc1NCCCN1CCOCC1	1%	0%	2%	-62*
Cc1nc(Nc2ccc(Cl)c(Cl)c2)sc1C(=O)Nc1ccccc1	5%	2%	50µM*	-20
CC(C)S(=O)(=O)c1csc(C(=O)Nc2ccc(F)cc2)c1N	3%	-6%[15.4 µM]	+	-6
COc1ccc(N(CC(=O)Nc2ccc(F)c(F)c2)S(=O)(=O)c2c(C)n[nH]c2C)cc1	-2%	6%	?	-86*
COc1ccc(OC)c(NC(=O)CC(=O)Nc2ccc3nc4n(c(=O)c3c2)CCCCC4)c1	5%	·	·	·
CCOC(=O)c1c(NC(=O)/C=C/c2ccc(OCC)c(OC)c2)sc2c1CCC2	8%	·	·	·
Cc1ccnc(Nc2nc(-c3ccc(O)c(O)c3)cs2)c1	1%	15%	-5%	?
CCOC(=O)C1CCN(c2ncnc3nc[nH]c23)CC1	4%	-35%	-4%	·
C(=N\Nc1nc2ccccc2[nH]1)/c1c[nH]c2ccccc12	0%	4%[15.4 µM]	40µM*	-26
O[C@@H](COc1cccc2ncccc12)CN1CCN(C2c3ccccc3[C@@H]3[C@H](c4ccccc42)C3(F)F)CC1 (stereo partly specified)	·	·	·	-33
O=C(Nc1ccc(Cl)c(Cl)c1)c1ccccc1	0%	·	11µM*	·
Cc1ccc(C(C)C)c(OCC(=O)NCC2(N3CCOCC3)CCCCC2)c1	4%	·	·	-111*
Cc1nc2c(C(=O)NCc3ccccc3)c[nH]n2c(=O)c1Cc1ccccc1Cl	1%	·	·	-60*
O=C1Cc2cc(S(=O)(=O)N3CCN(c4ccccc4)CC3)ccc2N1	5%	-104%	-3%	11
CCCNC(=O)COC(=O)c1cc2c(=O)n3ccccc3nc2s1	?	11µM*	3%	12
CCOC(=O)c1ccc(Nc2nnc(C(C)(C)C)c(=O)[nH]2)cc1	1%	2%	40µM*	-10
Cc1ccc(-c2cn(-c3cccc(Cl)c3)c(S(=O)(=O)CC(=O)Nc3cccc(C)c3)n2)cc1	1%	·	·	-32
Cc1ccc2nc(-c3ccccc3)cc(C(=O)N(C)CC(=O)Nc3ccccc3Br)c2c1	0%	11%[15.4 µM]	?	-75*
COC(=O)COc1cccc(NS(=O)(=O)c2cccc([N+](=O)[O-])c2)c1	-2%	-3%[15.4 µM]	-8%	-5
CC(C)(C)c1ccc(C(=O)CC(Sc2ccc(Cl)cc2)C(=O)O)cc1 (stereo unspecified)	0%	-23%	-31%	-96*
COc1ccc(OC)c(CNC(=O)c2cc(=O)[nH]c3ccc(S(=O)(=O)N4CCCCC4C)cc23)c1 (stereo unspecified)	0%	·	·	1
Cc1nn2c(NCCOCCO)c3c(nc2c1-c1ccccc1)CCCC3	0%	1%	-12%	-5
COc1ccc(Cn2c(-c3ccc(C)cc3)nc3c(c(=O)c4ccccc4n3C)c2=O)cc1	4%	-7%	25µM*	2
CCc1ccc(N(CC)C(=O)c2ccc3c(Cl)c4c(nc3c2)CCC4)cc1	2%	-33%	-29%	-76*
Cc1ccc(Cl)cc1NC(=O)CCCn1c(=O)c2cccn2c2ccccc21	-2%	·	·	-25
COc1cccc(-c2nc(SCC(=O)Nc3nc(-c4ccccc4)c(C)s3)[nH]c(=O)c2C#N)c1	0%	2%[15.4 µM]	-24%	-71*
